Measured values taken from the supplement of paper PMC13380429.

System: Vero E6 infected with SARS-CoV-2
Assay: inhibition of SARS-CoV-2 cytopathic effect; higher = more antiviral protection, active = above 15
Settings: 48 h

Measured: inhibition of SARS-CoV-2 cytopathic effect

Cc1c(C(=O)NN2CCCCC2)nn(-c2ccc(Cl)cc2Cl)c1-c1ccc(I)cc1
inactive: 1 nM 0.54% | 8.33 nM -3.71% | 100 nM 3.18% | 833.33 nM 1.67% | 10000 nM 2.28%

Cn1nnc(-c2ccc(-c3ccc(N4C[C@H](COP(=O)(O)O)OC4=O)cc3F)cn2)n1 [tedizolid-phosphate]
inactive: 1 nM -1.65% | 8.33 nM -1.24% | 100 nM -0.65% | 833.33 nM 1.74% | 10000 nM 1.44%

CCOc1ccc(-c2nc(-c3cccc4c3CCC4NCCO)no2)cc1OCC (stereo not given)
inactive: 1 nM -0.52% | 8.33 nM 0.67% | 100 nM 1.13% | 833.33 nM 0.77% | 10000 nM 5.33%

COc1ccc(CN(CCN(C)C)c2ccccn2)cc1 [mepyramine]
inactive: 1 nM -3.35% | 8.33 nM -2.48% | 100 nM -1.11% | 833.33 nM 2.27% | 10000 nM 1.04%

CCOc1nc2cccc(C(=O)OCc3oc(=O)oc3C)c2n1Cc1ccc(-c2ccccc2-c2noc(=O)[nH]2)cc1 [azilsartan-medoxomil]
inactive: 1 nM 0.24% | 8.33 nM 1.14% | 100 nM 2.01% | 833.33 nM 1.93% | 10000 nM -0.28%

O=C1c2ccccc2-n2c1nc1ccccc1c2=O [tryptanthrin]
inactive: 1 nM 3.12% | 8.33 nM -0.23% | 100 nM 0.33% | 833.33 nM 0.62% | 10000 nM 0.39%

CN(C)CCOC(c1ccccc1)c1ccccc1 [diphenhydramine]
inactive: 1 nM 0.83% | 8.33 nM 0.08% | 100 nM -0.85% | 833.33 nM 0.48% | 10000 nM -0.92%

CCCC(CCC)C(=O)Nc1ccn([C@@H]2O[C@H](CO)[C@@H](O)C2(F)F)c(=O)n1
inactive: 1 nM -0.06% | 8.33 nM -1.71% | 100 nM -2.25% | 833.33 nM -0.4% | 10000 nM -4.21%

CC1=C(C(=O)O)N2C(=O)[C@@H](NC(=O)[C@H](N)c3ccc(O)cc3)[C@H]2SC1 [cefadroxil]
inactive: 1 nM 1.06% | 8.33 nM 1.53% | 100 nM 1.01% | 833.33 nM -2.49% | 10000 nM -1.18%

O=C(Nc1ccccc1C(=O)NC1CCCCNC1=O)c1cc2ccccc2s1 (stereo not given)
inactive: 1 nM -1.69% | 8.33 nM -3.72% | 100 nM -3.22% | 833.33 nM -1.52% | 10000 nM -0.14%

CCOc1c(N2CCOCC2)cnn(C)c1=O [emorfazone]
inactive: 1 nM -7.19% | 8.33 nM -6.29% | 100 nM -2.95% | 833.33 nM -0.94% | 10000 nM 0.67%

O=C1Nc2ccccc2C2(CCN(CCc3ccc(C(F)(F)F)cc3)CC2)O1
inactive: 1 nM -1.89% | 8.33 nM -4.51% | 100 nM -1.41% | 833.33 nM -2.49% | 10000 nM -3.73%

CC1(C)CC(=O)C(C2C3=C(CC(C)(C)CC3=O)Oc3ccccc32)C(=O)C1 (stereo not given)
inactive: 1 nM -0.63% | 8.33 nM 0.77% | 100 nM -0.14% | 833.33 nM 1.93% | 10000 nM -2.4%

CC1=C(C(=O)OC(C)C)C(c2cccc([N+](=O)[O-])c2)C(C(=O)OC2CN(C(c3ccccc3)c3ccccc3)C2)=C(N)N1 (stereo not given) [azelnidipine]
inactive: 1 nM 3.44% | 8.33 nM 1.14% | 100 nM -0.26% | 833.33 nM 0.91% | 10000 nM -6.87%

Oc1c(I)cc(Cl)c2cccnc12 [clioquinol]
inactive: 1 nM -4.79% | 8.33 nM -6.61% | 100 nM -4.78% | 833.33 nM -5.93% | 10000 nM -9.21%

Fc1ccc2nc(CCC#Cc3ccccn3)cn2c1 [dipraglurant]
inactive: 1 nM 0.01% | 8.33 nM 0.17% | 100 nM 0.87% | 833.33 nM 1.2% | 10000 nM 2.02%

O=C[C@H](F)[C@@H](O)[C@@H](O)[C@H](O)CO [2-fluoro-2-deoxy-D-galactose]
inactive: 1 nM 1.5% | 8.33 nM 1.13% | 100 nM 1.44% | 833.33 nM 1.15% | 10000 nM 0.92%

N=C(NCCCCCCNC(=N)NC(=N)Nc1ccc(Cl)cc1)NC(=N)Nc1ccc(Cl)cc1 [chlorhexidine]
inactive: 1 nM 3.47% | 8.33 nM 4.11% | 100 nM 4.83% | 833.33 nM 2.74% | 10000 nM -3.2%

CN(C)[C@@H]1CCc2[nH]c3ccc(NC(=O)c4ccc(F)cc4)cc3c2C1
inactive: 1 nM -0.2% | 8.33 nM 0.81% | 100 nM 1.23% | 833.33 nM 3.46% | 10000 nM 4.97%

C1CCC(/N=C(\NC23CC4CC(CC(C4)C2)C3)N2CCOCC2)CC1
inactive: 1 nM 7.27% | 8.33 nM 1.31% | 100 nM 1.69% | 833.33 nM 4.84% | 10000 nM -3.64%

CC(=O)N1CCC[C@H]1C(=O)N[C@@H](Cc1cnc[nH]1)C(=O)N[C@@H](CO)C(=O)N[C@@H](CS)C(=O)N[C@@H](CC(N)=O)C(N)=O
inactive: 1 nM 1.06% | 8.33 nM 0.67% | 100 nM 2.55% | 833.33 nM 2.87% | 10000 nM 3.86%

CC(C)(C)NCC(O)CSc1nc(-c2ccc(C(N)=O)s2)cs1 (stereo not given) [arotinolol]
inactive: 1 nM -12.3% | 8.33 nM -9.63% | 100 nM -11% | 833.33 nM -9.7% | 10000 nM -6.09%

N#C/C(=C1/SCC(c2ccccc2Cl)S1)n1ccnc1 (stereo not given) [lanoconazole]
inactive: 1 nM 0.51% | 8.33 nM 2.17% | 100 nM 4.14% | 833.33 nM 0.83% | 10000 nM 0.48%

Cc1c(-c2cnccn2)ssc1=S [oltipraz]
inactive: 1 nM 1.51% | 8.33 nM 4.72% | 100 nM 3.49% | 833.33 nM 5.97% | 10000 nM 0.75%

CCOC(=O)C1=C(C)NC(C)=C(C(=O)OCC)C1c1ccccc1/C=C/C(=O)OC(C)(C)C [lacidipine]
inactive: 1 nM 2.1% | 8.33 nM -0.72% | 100 nM 0.07% | 833.33 nM 3.01% | 10000 nM 3.85%

c1ccc([C@H]2CNCc3ccccc32)cc1 [4-phenyl-1,2,3,4-tetrahydroisoquinoline]
inactive: 1 nM -0.57% | 8.33 nM 5.18% | 100 nM 3.96% | 833.33 nM 8.92% | 10000 nM 3%

C[C@H](Cn1cnc2c(N)ncnc21)OCP(=O)(O)O [tenofovir]
inactive: 1 nM -0.47% | 8.33 nM -2.44% | 100 nM -1.27% | 833.33 nM 0.5% | 10000 nM 0.69%
